From publication PMC11062922 (Nature Chemical Biology, 2023)
Read-outs that look alike come from different tables or passages of the source.

Key:
Set-up in all cases: species or system human, MV4-11 + K-562 + COLO205 + SK-N-BE2 + OVCAR-8
CDK1 = conditions: read-out: apparent Kd, n = 1
CDK2 = conditions: read-out: apparent Kd, n = 1
CDK5 = conditions: read-out: apparent Kd, n = 1
LIMK2 = conditions: read-out: apparent Kd, n = 1
TESK1 = conditions: read-out: apparent Kd, compound concentrations: 100 nM and 1000 nM (sheet 'Samples'), n = 1
STK3 = conditions: read-out: apparent Kd, n = 1
SIK3 = conditions: read-out: apparent Kd, compound concentrations: 100 nM and 1000 nM (sheet 'Samples'), n = 1
PTK2B = conditions: read-out: apparent Kd, n = 1
PTK2 = conditions: read-out: apparent Kd, n = 1
MAPK8 = conditions: read-out: apparent Kd, n = 1
ERBB3 = conditions: read-out: apparent Kd, compound concentrations: 100 nM and 1000 nM (sheet 'Samples'), n = 1
ADCK1 = conditions: read-out: apparent Kd, n = 1
MTOR = conditions: read-out: apparent Kd; compound concentrations:100 nM and 1000 nM (sheet 'Samples'); n = 1
PYGL = conditions: read-out: apparent Kd, n = 1
TEC = conditions: read-out: apparent Kd, n = 1
DCTPP1 = conditions: read-out: apparent Kd; compound concentrations:100 nM and 1000 nM (sheet 'Samples'); n = 1
IRAK3 = conditions: read-out: apparent Kd, n = 1
STK16 = conditions: read-out: apparent Kd, n = 1
ADRBK1 = conditions: read-out: apparent Kd, n = 1
PIK3CA = conditions: read-out: apparent Kd; compound concentrations:100 nM and 1000 nM (sheet 'Samples'); n = 1
[1] = compound concentrations:100 nM and 1000 nM (sheet 'Samples')

CC(C)c1nc(-c2cccc(NS(=O)(=O)c3c(F)cccc3F)c2F)c(-c2ccnc(Nc3ccc(N4CCOCC4)nc3)n2)s1 [GSK2008607A]
potency estimated from few doses (CDK1; compound concentrations: 100 nM and 1000 nM (sheet 'Samples'), CATDS: 1.7444638533949799E-2): 2410 nM | potency estimated from few doses (CDK2; compound concentrations: 100 nM and 1000 nM (sheet 'Samples'), CATDS: 2.0277618916634502E-2): 1320 nM | potency estimated from few doses (CDK5; compound concentrations: 100 nM and 1000 nM (sheet 'Samples'), CATDS: 2.5832908266049601E-2): 668 nM | potency estimated from few doses (LIMK2; compound concentrations: 100 nM and 1000 nM (sheet 'Samples'), CATDS: 2.06856155254838E-2): 1240 nM | potency estimated from few doses (TESK1; CATDS: 2.61955130991521E-2): 646 nM

Cn1cc(-c2cnc(N)c3c(-c4ccc5c(c4)CCN5C(=O)Cc4ccccc4)csc23)cn1 [GSK2593074A]
potency estimated from few doses (STK3; [1]): 1890 nM

CC(C)c1nc(-c2cccc(NS(=O)(=O)c3c(F)cccc3F)c2)c(-c2ccnc(Nc3ccc(N4CCOCC4)nc3)n2)s1.Cl [GSK1723980B]
potency estimated from few doses (CDK1; compound concentrations: 100 nM and 1000 nM (sheet 'Samples'), CATDS: 1.4820123571840101E-2): 1580 nM | potency estimated from few doses (CDK2; compound concentrations: 100 nM and 1000 nM (sheet 'Samples'), CATDS: 1.87425082345213E-2): 614 nM | potency estimated from few doses (CDK5; compound concentrations: 100 nM and 1000 nM (sheet 'Samples'), CATDS: 2.2922403030908301E-2): 350 nM | potency estimated from few doses (LIMK2; compound concentrations: 100 nM and 1000 nM (sheet 'Samples'), CATDS: 2.58899611952562E-2): 263 nM | potency estimated from few doses (SIK3; CATDS: 1.4935731096458E-2): 1520 nM | potency estimated from few doses (TESK1; CATDS: 3.6756821103285202E-2): 132 nM

Cl.Cn1c(=O)c(Cc2ccc(F)cc2F)cc2cnc(NC3CCOCC3)nc21 [RO3308757-001]
potency estimated from few doses (PTK2B; [1]): 456 nM | potency estimated from few doses (PTK2; [1]): 474 nM

Fc1ccc(-c2c(-c3ccncc3)[nH]c3nccnc23)cc1 [RO1155697-000]
potency estimated from few doses (MAPK8; [1]): 1790 nM

N#Cc1cnc2cc(-c3cnc(CNCCN4CCOCC4)s3)ccc2c1Nc1ccc(Oc2ccccc2)cc1 [GW664114X]
potency estimated from few doses (ERBB3; CATDS: 9.1270292154097404E-2): 245 nM

CC(C)c1nc(-c2ccc(F)c(NS(=O)(=O)c3c(F)cccc3F)c2)c(-c2ccnc(Nc3ccc(N4CCOCC4)nc3)n2)s1 [GSK1804250A]
potency estimated from few doses (LIMK2; [1]): 478 nM

Nc1nc(N)c2nc(-c3ccccc3)[nH]c2n1 [SKF-12778]
potency estimated from few doses (ADCK1; [1]): 1200 nM | potency estimated from few doses (MTOR): 400 nM | potency estimated from few doses (PYGL; [1]): 1640 nM | potency estimated from few doses (TEC; [1]): 1160 nM

N#Cc1cccc(Nc2nccc(-c3cnn4ncccc34)n2)c1 [GW778894X]
potency estimated from few doses (ADCK1; [1]): 2050 nM | potency estimated from few doses (CDK1; [1]): 1240 nM | potency estimated from few doses (CDK2; compound concentrations: 100 nM and 1000 nM (sheet 'Samples'), CATDS: 2.8219089282239498E-2): 194 nM | potency estimated from few doses (CDK5; [1]): 669 nM | potency estimated from few doses (MAPK8; [1]): 1330 nM

COc1cc2nccc(Nc3ccc(Oc4ccccc4)cc3)c2cc1OC.Cl [GI261656A]
potency estimated from few doses (ERBB3; CATDS: 4.9978680002658399E-2): 623 nM

Nc1ncc(-c2cn[nH]c2)c2scc(-c3ccc4c(c3)CCN4C(=O)Cc3ccccc3)c12 [GSK2593067A]
potency estimated from few doses (STK3; compound concentrations: 100 nM and 1000 nM (sheet 'Samples'), CATDS: 6.6601304210445203E-2): 1190 nM

Fc1cc(Cl)ccc1Nc1ccnc2cc(-c3ccc(CN4CCOCC4)o3)ccc12 [GW560109X]
potency estimated from few doses (SIK3; CATDS: 5.0355620048332002E-2): 1910 nM

O=S(=O)(c1ccc(-c2ccnc3[nH]ccc23)cc1)N1CCCC1 [GSK846226A]
potency estimated from few doses (DCTPP1): 2150 nM

CNc1nccc(-c2c(-c3ccc(F)cc3)ncn2C2CCN(C)CC2)n1 [SB-222903]
potency estimated from few doses (MTOR): 295 nM

CNC(=O)c1ccccc1Nc1nc(Nc2cccc(CS(C)(=O)=O)c2)ncc1C.O=CO [GSK1520489A]
potency estimated from few doses (IRAK3; compound concentrations: 100 nM and 1000 nM (sheet 'Samples'), CATDS: 6.3642542209879499E-2): 16.2 nM | potency estimated from few doses (MAPK8; compound concentrations: 100 nM and 1000 nM (sheet 'Samples'), CATDS: 1.2501380881005299E-2): 517 nM | potency estimated from few doses (PTK2B; compound concentrations: 100 nM and 1000 nM (sheet 'Samples'), CATDS: 2.8071916989063601E-2): 65.5 nM | potency estimated from few doses (PTK2; compound concentrations: 100 nM and 1000 nM (sheet 'Samples'), CATDS: 4.2767285410469903E-2): 30.2 nM | potency estimated from few doses (STK16; compound concentrations: 100 nM and 1000 nM (sheet 'Samples'), CATDS: 2.3983880535388601E-2): 91.1 nM | potency estimated from few doses (TEC; compound concentrations: 100 nM and 1000 nM (sheet 'Samples'), CATDS: 7.2078436601234794E-2): 13.5 nM

CN1CCN(Cc2ccc(NC(=O)Nc3ccc(N(C)c4ccnc(Nc5ccc(CS(C)(=O)=O)cc5)n4)cc3)cc2)CC1.Cl [GW827654A]
potency estimated from few doses (ADCK1; compound concentrations: 100 nM and 1000 nM (sheet 'Samples'), CATDS: 3.6113243316098803E-2): 1520 nM

Clc1ccc(-c2nn3ncccc3c2-c2ccnc(Nc3ccccc3)n2)cc1 [GW829055X]
potency estimated from few doses (ADCK1; compound concentrations: 100 nM and 1000 nM (sheet 'Samples'), CATDS: 3.6697893678181097E-2): 1430 nM | potency estimated from few doses (ADRBK1; compound concentrations: 100 nM and 1000 nM (sheet 'Samples'), CATDS: 3.1852234097214598E-2): 2080 nM | potency estimated from few doses (PYGL; compound concentrations: 100 nM and 1000 nM (sheet 'Samples'), CATDS: 3.3581254695289102E-2): 1800 nM | potency estimated from few doses (STK3; compound concentrations: 100 nM and 1000 nM (sheet 'Samples'), CATDS: 3.09457854656708E-2): 2270 nM

Cl.Oc1ccc2ncnc(Nc3ccc(OCc4ccccc4)cc3)c2c1 [GI262866A]
potency estimated from few doses (STK16; [1]): 1160 nM

NS(=O)(=O)c1cccc(-c2ccc3nccc(-c4cccc(S(N)(=O)=O)c4)c3c2)c1 [GW867253X]
potency estimated from few doses (ADRBK1; compound concentrations: 100 nM and 1000 nM (sheet 'Samples'), CATDS: 0.51630856929824398): 1860 nM

COc1cc(N2CCN(C(C)C)CC2)ccc1Nc1nc(Nc2cccc(F)c2C(=O)O)c2cc[nH]c2n1 [GSK1819799A]
potency estimated from few doses (MAPK8; compound concentrations: 100 nM and 1000 nM (sheet 'Samples'), CATDS: 0.22198197498325201): 84.9 nM | potency estimated from few doses (PTK2B; compound concentrations: 100 nM and 1000 nM (sheet 'Samples'), CATDS: 7.8469335656757594E-2): 466 nM | potency estimated from few doses (PTK2; compound concentrations: 100 nM and 1000 nM (sheet 'Samples'), CATDS: 7.4046545419842305E-2): 522 nM

NC(=O)c1cccnc1COc1cc(-c2ccc(N3CCOCC3)nc2)cc2ncccc12 [BI01125081]
potency estimated from few doses (DCTPP1): 1970 nM | potency estimated from few doses (IRAK3; [1]): 577 nM | potency estimated from few doses (STK16; [1]): 1240 nM

COc1ccc(C2=NC(c3ccc(Cl)cc3F)C(C(=O)Nc3ccc4[nH]ncc4c3)=C(C)N2)cn1.O=C(O)C(F)(F)F (stereo not drawn) [GSK534913A]
potency estimated from few doses (ADRBK1; [1]): 895 nM

COc1cc(F)c(F)c(F)c1C(=O)c1cnc(NC2CCN(S(C)(=O)=O)CC2)nc1N [RO4600703-000]
potency estimated from few doses (CDK1; [1]): 368 nM | potency estimated from few doses (CDK2; [1]): 90.2 nM | potency estimated from few doses (CDK5; [1]): 138 nM

COc1ccc(C2=C(Nc3cccc(O)c3)C(=O)NC2=O)cc1 [SB-390766]
potency estimated from few doses (PIK3CA): 115 nM | potency estimated from few doses (STK16; [1]): 1590 nM

COc1ccc(Nc2nccc(N3CCC(NC(=O)Nc4cccc(OC)c4)C3)n2)cc1 (stereo not drawn) [GSK1379742A]
potency estimated from few doses (CDK1; compound concentrations: 100 nM and 1000 nM (sheet 'Samples'), CATDS: 0.12045824140997501): 1770 nM
